Measured values published in PubChem BioAssay AID1159580 (chemical genetic matrix, 2015).
The whole screen tested about 5,500 compounds, of which about 2,000 (36%) were called active. Another 18% or so got no clear call; they are omitted. Cut-off read from the data, not from the text of the source: active = normalized growth mostly below about 0.91 (no sharp cut-off); inconclusive = no clear call, values can overlap the other calls; inactive = mostly above about 0.92. The list shows a part of the results.

Experiment: chemical genetic growth profiling, strain panel (AID 1159580);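 note: tested at 20 µM; growth read once vehicle control cultures reached saturation at 30 °C; 1 = growth at the plate median or of vehicle wells; lower values mean less growth of the strain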
Settings: growth OD
[1] = S. cerevisiae deletion strains, locus YDR150W, strain NUM1, active compounds read low
[2] = S. cerevisiae deletion strains, locus YGR078C, strain PAC10, active compounds read low
[3] = S. cerevisiae deletion strains, locus YJR075W, strain HOC1, active compounds read low
[4] = S. cerevisiae deletion strains, locus YMR263W, strain SAP30, active compounds read low
[5] = S. cerevisiae deletion strains, locus YNL153C, strain GIM3, active compounds read low
[6] = S. cerevisiae deletion strains, locus YPL055C, strain LGE1, active compounds read low

Measured: normalized growth

CCC(=O)N1CCN(C(=O)c2ccccc2)CC1
inactive: S. cerevisiae deletion strains, locus YAL040C, strain CLN3, active compounds read low 1.04 | S. cerevisiae deletion strains, locus YCL061C, strain MRC1 (second series), active compounds read low 0.992 | [1] 1.01 | S. cerevisiae deletion strains, locus YDR363W, strain ESC2, active compounds read low 0.993 | S. cerevisiae deletion strains, locus YER002W, strain NOP16, active compounds read low 1 | [2] 0.989 | [3] 1.02 | [4] 0.994 | [5] 1.05 | S. cerevisiae deletion strains, locus YNL175C, strain NOP13, active compounds read low 1.02 | S. cerevisiae deletion strains, locus YNL197C, strain WHI3, active compounds read low 0.983 | S. cerevisiae deletion strains, locus YNL224C, strain SQS1, active compounds read low 0.994 | S. cerevisiae deletion strains, locus YOR083W, strain WHI5 (second series), active compounds read low 1.03 | [6] 1

CC(=O)c1ccc(-c2ccc(C(C)=O)cc2)cc1
inactive: S. cerevisiae deletion strains, locus YAL013W, strain DEP1, active compounds read low 1 | S. cerevisiae deletion strains, locus YBR229C, strain ROT2, active compounds read low 0.999 | S. cerevisiae deletion strains, locus YDL101C, strain DUN1, active compounds read low 1.03 | S. cerevisiae deletion strains, locus YDL134C, strain PPH21, active compounds read low 1.01 | [1] 1 | S. cerevisiae deletion strains, locus YEL061C, strain CIN8, active compounds read low 1.01 | [2] 1.02 | S. cerevisiae deletion strains, locus YGR229C, strain SMI1, active compounds read low 1 | S. cerevisiae deletion strains, locus YHR030C, strain SLT2, active compounds read low 0.999 | S. cerevisiae deletion strains, locus YHR087W, strain rtc3, active compounds read low 0.987 | S. cerevisiae deletion strains, locus YJR043C, strain POL32, active compounds read low 0.974 | [3] 1.02 | S. cerevisiae deletion strains, locus YKL190W, strain CNB1, active compounds read low 1 | S. cerevisiae deletion strains, locus YLR039C, strain RIC1, active compounds read low 1.06 | S. cerevisiae deletion strains, locus YLR058C, strain SHM2 (second series), active compounds read low 0.987 | S. cerevisiae deletion strains, locus YLR085C, strain ARP6, active compounds read low 0.95 | S. cerevisiae deletion strains, locus YLR262C, strain YPT6, active compounds read low 1.03 | S. cerevisiae deletion strains, locus YML094W, strain GIM5, active compounds read low 0.955 | S. cerevisiae deletion strains, locus YMR219W, strain ESC1, active compounds read low 1.02 | [4] 1 | S. cerevisiae deletion strains, locus YMR307W, strain GAS1, active compounds read low 0.977 | [5] 1.01 | S. cerevisiae deletion strains, locus YNL298W, strain CLA4 (second series), active compounds read low 1.01 | S. cerevisiae deletion strains, locus YNL322C, strain KRE1, active compounds read low 1.01 | S. cerevisiae deletion strains, locus YNR030W, strain Alg12, active compounds read low 1.01 | S. cerevisiae deletion strains, locus YOL006C, strain TOP1, active compounds read low 0.956 | [6] 0.941 | S. cerevisiae deletion strains, locus YPL241C, strain CIN2, active compounds read low 0.991 | S. cerevisiae deletion strains, locus YPR135W, strain CTF4, active compounds read low 1.01 | S. cerevisiae strains, strain wild type, active compounds read low 1.03
